Assay results published in PubChem BioAssay (NCI).
About 79,000 compounds went through this panel and 15% of them were active in at least one assay; those are over-represented in the sample as a whole. Active and inactive are the calls of the source. Rule as the data show it: active = growth inhibition above about 70%; inactive = the rest.

Legend:
[1] = NCI Yeast Anticancer Drug Screen. Data for the rad52 strain (AID 147);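 also: 0% = growth of vehicle-treated control cultures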; details: S. cerevisiae rad52 mutant growth inhibition, hits give high values
Method in brief: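 Measured: yeast growth inhibition. System: strain with a defined DNA damage repair alteration. Reference: vehicle-treated control cultures.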

[2] = NCI Yeast Anticancer Drug Screen. Data for the wt1 strain (AID 149);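 also: 0% = growth of vehicle-treated wt1 cultures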; details: S. cerevisiae wt1 strain (SPY 50644) growth inhibition, hits give high values
Method in brief: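 Each compound is tested on wt1 yeast and the loss of growth versus vehicle gives the inhibition value.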

[3] = NCI Yeast Anticancer Drug Screen. Data for the rad50EPP+ strain (AID 151);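 also: 0% = growth of vehicle-treated control cultures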; details: S. cerevisiae rad50 mutant strain, hits give high values
Method in brief: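 One strain with a rad50 alteration (rad50EPP+) was compound-treated, its growth then compared to that of vehicle controls.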

[4] = NCI Yeast Anticancer Drug Screen. Data for the mgt1 strain (AID 153); details: S. cerevisiae mgt1 mutant growth inhibition, hits give high values
Method in brief: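 After exposure of the mgt1 yeast mutant to compound, growth was measured and reported as inhibition compared with vehicle controls.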

[5] = NCI Yeast Anticancer Drug Screen. Data for the rad50 strain (AID 155);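 also: 0% = growth of vehicle-only cultures of the same strain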; details: S. cerevisiae rad50 strain growth inhibition, hits give high values
Method in brief: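 Vehicle-treated cultures provide the reference for the growth inhibition reported for compound-exposed, repair-deficient yeast.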

[6] = NCI Yeast Anticancer Drug Screen. Data for the mec2-1 strain (AID 157); details: S. cerevisiae mec2-1 strain, hits give high values
Method in brief: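 Test agents were screened against the mec2-1 yeast strain, with defined DNA repair or cell cycle alteration. Growth was scored as inhibition against vehicle-only controls.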

[7] = NCI Yeast Anticancer Drug Screen. Data for the rad14 strain (AID 159);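 also: 0% = growth of vehicle-treated control cultures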; details: S. cerevisiae rad14 strain growth inhibition, hits give high values
Method in brief: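 Inhibition of growth is reported for a repair-deficient yeast mutant following compound treatment, calculated relative to cultures that received vehicle.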

[8] = NCI Yeast Anticancer Drug Screen. Data for the sgs1 mgt1 strain (AID 161);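 also: 0% = growth of cultures given vehicle only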; details: S. cerevisiae sgs1 mgt1 strain, hits give high values
Method in brief: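 Read-out: growth inhibition vs vehicle controls. Cells: mutant yeast strain deficient in DNA damage repair.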

[9] = NCI Yeast Anticancer Drug Screen. Data for the CLN2oe strain (AID 163);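 also: 0% = growth of vehicle-only control cultures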; details: S. cerevisiae CLN2oe strain, hits give high values
Method in brief: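 Here, growth inhibition in a cell-cycle-altered yeast strain after compound exposure was quantified against vehicle control growth.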

[10] = NCI Yeast Anticancer Drug Screen. Data for the cln2 rad14 strain (AID 165);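 also: 0% = growth equal to vehicle treated cultures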; details: S. cerevisiae cln2 rad14 strain, hits give high values
Method in brief: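 Growth of compound-exposed yeast (cln2 rad14 genotype) measured and expressed as inhibition relative to vehicle.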

[11] = NCI Yeast Anticancer Drug Screen. Data for the bub3 strain (AID 167); details: S. cerevisiae bub3 mutant strain, hits give high values
Method in brief: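 Mutant yeast screening strain plus compound; vehicle-treated cultures serve as the 0% inhibition reference.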

[12] = NCI Yeast Anticancer Drug Screen. Data for the wt2 strain (AID 169); details: S. cerevisiae wt2 strain growth inhibition, hits give high values
Method in brief: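 Genetically defined yeast strains from a DNA-repair/cell-cycle panel were used. Compound-exposed yeast growth was measured, and the inhibition was calculated relative to vehicle treatment.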

[13] = NCI Yeast Anticancer Drug Screen. Data for the mlh1 strain (AID 171);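 also: 0% = growth of vehicle-treated control cultures of the same strain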; details: S. cerevisiae mlh1 strain growth inhibition, hits give high values
Method in brief: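 Here the genetically defined yeast mutant is grown with each compound, and the extent to which its growth falls below that of vehicle-exposed cells is reported.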

[14] = NCI Yeast Anticancer Drug Screen. Data for the sgs1 strain (AID 173);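 also: 0% = growth of vehicle-only control cultures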; details: S. cerevisiae sgs1 mutant, hits give high values
Method in brief: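 Relative growth inhibition, referenced to vehicle, was determined in a yeast strain with a defined alteration affecting DNA damage repair or cell cycle control after compound exposure.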

[15] = NCI Yeast Anticancer Drug Screen. Data for the mlh1 rad18 strain (AID 175); details: S. cerevisiae mlh1 rad18 strain growth inhibition, hits give high values
Method in brief: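 In this whole-cell yeast screen, a strain with altered DNA damage repair is challenged with compound, and its growth is measured against matched vehicle-treated controls.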

[16] = NCI Yeast Anticancer Drug Screen. Data for the rad18 strain (AID 177); details: S. cerevisiae rad18 mutant growth inhibition, hits give high values
Method in brief: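 Screen uses a yeast strain with a defined lesion in DNA damage repair; compound effect is read as loss of growth compared to untreated vehicle cultures.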

[17] = at 5.0 µM (retest, dose inferred, filed as 0.5)
[18] = at 50.0 µM (retest, dose inferred, filed as 5.0)

Measured: growth inhibition

COC(=O)c1ccccc1N=NNc1cccc(SC)c1
inactive: [1]; at 1.2 µM 11% | [1]; at 3.7 µM 13% | [1]; at 11.0 µM 23% | [2]; at 1.2 µM -14% | [2]; at 3.7 µM -31% | [2]; at 11.0 µM -27% | [3]; at 1.2 µM 9% | [3]; at 3.7 µM 21% | [3]; at 11.0 µM 39% | [3]; at 33.0 µM 47% | [3]; at 100.0 µM 36% | [4]; at 1.2 µM -16% | [4]; at 3.7 µM -18% | [4]; at 11.0 µM -3% | [5]; at 1.2 µM 12% | [5]; at 3.7 µM 16% | [5]; [17] 30% | [5]; at 11.0 µM 28% | [5]; [18] 41% | [6]; at 1.2 µM 1% | [6]; at 3.7 µM 9% | [6]; [17] 40% | [6]; at 11.0 µM 19% | [6]; [18] 39% | [7]; at 1.2 µM -11% | [7]; at 3.7 µM -21% | [7]; at 11.0 µM -6% | [8]; [17] 1% | [9]; at 1.2 µM -17% | [9]; at 3.7 µM 12% | [9]; at 11.0 µM -9% | [10]; [17] 42% | [11]; at 1.2 µM 12% | [11]; at 3.7 µM 6% | [11]; [17] 3% | [11]; at 11.0 µM 25% | [12]; at 1.2 µM -11% | [12]; at 3.7 µM -18% | [12]; at 11.0 µM 8% | [13]; at 1.2 µM 2% | [13]; at 3.7 µM 4% | [13]; at 11.0 µM 17% | [14]; at 1.2 µM -6% | [14]; at 3.7 µM -13% | [14]; at 11.0 µM 16% | [15]; [17] 21% | [15]; [18] 36% | [16]; at 1.2 µM -10% | [16]; at 3.7 µM -13% | [16]; at 11.0 µM 11%
active: [1]; at 33.0 µM 89% | [1]; at 100.0 µM 88% | [2]; at 33.0 µM 90% | [2]; at 100.0 µM 88% | [4]; at 33.0 µM 92% | [4]; at 100.0 µM 88% | [5]; at 33.0 µM 93% | [5]; at 50.0 µM 86.8% | [5]; at 100.0 µM 87% | [6]; at 33.0 µM 93% | [6]; at 50.0 µM 85.7% | [6]; at 100.0 µM 89% | [7]; at 33.0 µM 93% | [7]; at 100.0 µM 87% | [8]; [18] 94% | [8]; at 50.0 µM 88.8% | [9]; at 33.0 µM 93% | [9]; at 100.0 µM 85% | [10]; [18] 87% | [10]; at 50.0 µM 86% | [11]; at 33.0 µM 94% | [11]; [18] 87% | [11]; at 50.0 µM 85.9% | [11]; at 100.0 µM 89% | [12]; at 33.0 µM 93% | [12]; at 100.0 µM 89% | [13]; at 33.0 µM 94% | [13]; at 100.0 µM 88% | [14]; at 33.0 µM 93% | [14]; at 100.0 µM 84% | [15]; at 50.0 µM 85.2% | [16]; at 33.0 µM 94% | [16]; at 100.0 µM 89%

CCOc1ccc2nc3ccccc3c(N)c2c1
inactive: [1]; at 1.2 µM 13% | [1]; at 3.7 µM 22% | [1]; at 11.0 µM 60% | [2]; at 1.2 µM 7% | [2]; at 3.7 µM 13% | [2]; at 11.0 µM 37% | [3]; at 1.2 µM 2% | [3]; at 3.7 µM 4% | [3]; at 11.0 µM 21% | [3]; at 33.0 µM 59% | [4]; at 1.2 µM 0% | [4]; at 3.7 µM 9% | [4]; at 11.0 µM 35% | [5]; at 1.2 µM 7% | [5]; at 3.7 µM 21% | [5]; [17] 0% | [5]; at 11.0 µM 50% | [6]; at 1.2 µM 5% | [6]; at 3.7 µM 4% | [6]; [17] 21% | [6]; at 11.0 µM 19% | [7]; at 1.2 µM 4% | [7]; at 3.7 µM 23% | [7]; at 11.0 µM 50% | [8]; [17] 32% | [9]; at 1.2 µM 7% | [9]; at 3.7 µM 16% | [9]; at 11.0 µM 33% | [9]; at 33.0 µM 68% | [10]; [17] 46% | [11]; at 1.2 µM -20% | [11]; at 3.7 µM -2% | [11]; [17] 14% | [11]; at 11.0 µM 16% | [12]; at 1.2 µM 7% | [12]; at 3.7 µM 18% | [12]; at 11.0 µM 49% | [13]; at 1.2 µM 7% | [13]; at 3.7 µM 8% | [13]; at 11.0 µM 47% | [14]; at 1.2 µM 10% | [14]; at 3.7 µM 24% | [14]; at 11.0 µM 51% | [15]; [17] 10% | [16]; at 1.2 µM 4% | [16]; at 3.7 µM 8% | [16]; at 11.0 µM 30%
active: [1]; at 33.0 µM 91% | [1]; at 100.0 µM 97% | [2]; at 33.0 µM 83% | [2]; at 100.0 µM 94% | [3]; at 100.0 µM 90% | [4]; at 33.0 µM 83% | [4]; at 100.0 µM 94% | [5]; at 33.0 µM 89% | [5]; [18] 81% | [5]; at 50.0 µM 91.2% | [5]; at 100.0 µM 97% | [6]; at 33.0 µM 80% | [6]; [18] 82% | [6]; at 50.0 µM 83.7% | [6]; at 100.0 µM 97% | [7]; at 33.0 µM 87% | [7]; at 100.0 µM 92% | [8]; [18] 86% | [8]; at 50.0 µM 81.2% | [9]; at 100.0 µM 92% | [10]; [18] 84% | [10]; at 50.0 µM 86.2% | [11]; at 33.0 µM 78% | [11]; [18] 84% | [11]; at 50.0 µM 87.1% | [11]; at 100.0 µM 90% | [12]; at 33.0 µM 89% | [12]; at 100.0 µM 98% | [13]; at 33.0 µM 90% | [13]; at 100.0 µM 98% | [14]; at 33.0 µM 88% | [14]; at 100.0 µM 97% | [15]; [18] 82% | [15]; at 50.0 µM 89.5% | [16]; at 33.0 µM 83% | [16]; at 100.0 µM 97%

NC(=S)N/N=C1\c2ccccc2CCC1CCC1(O)CCc2ccccc2C1=O (stereo unspecified)
active: [1]; at 33.0 µM 86% | [1]; at 100.0 µM 85% | [2]; at 100.0 µM 80% | [4]; at 33.0 µM 82% | [4]; at 100.0 µM 84% | [5]; at 33.0 µM 84% | [5]; at 50.0 µM 86.8% | [5]; at 100.0 µM 78%
inactive: [1]; at 1.2 µM 43% | [1]; at 3.7 µM 47% | [1]; at 11.0 µM 55% | [2]; at 1.2 µM 21% | [2]; at 3.7 µM 24% | [2]; at 11.0 µM 19% | [2]; at 33.0 µM 44% | [3]; at 1.2 µM 36% | [3]; at 3.7 µM 23% | [3]; at 11.0 µM 17% | [3]; at 33.0 µM 23% | [3]; at 100.0 µM 10% | [4]; at 1.2 µM 21% | [4]; at 3.7 µM 18% | [4]; at 11.0 µM 48% | [5]; at 1.2 µM 35% | [5]; at 3.7 µM 19% | [5]; [17] 2% | [5]; at 11.0 µM 49% | [5]; [18] 52% | [6]; at 1.2 µM 5% | [6]; at 3.7 µM 13%
